Data: PubChem BioAssay AID2107 (National Center for Advancing Translational Sciences (NCATS), 2009)
The whole screen tested about 240,000 compounds, of which about 20 (0.008%) were called active. Roughly 1% stayed inconclusive and do not appear here. The call rests on the fitted dose curve; in most records, active means well fitted inhibition curve with a large enough effect; inconclusive means small, poorly fitted or top-dose-only effect, or effect the other way; inactive means flat fitted curve, though single readings scatter. These entries were drawn from the full list. Peptide text beside a SMILES is read from it.

Molecular target: Alpha-galactosidase A (Homo sapiens) (UniProt P06280)
Sequence (P06280 32-429 limits assumed): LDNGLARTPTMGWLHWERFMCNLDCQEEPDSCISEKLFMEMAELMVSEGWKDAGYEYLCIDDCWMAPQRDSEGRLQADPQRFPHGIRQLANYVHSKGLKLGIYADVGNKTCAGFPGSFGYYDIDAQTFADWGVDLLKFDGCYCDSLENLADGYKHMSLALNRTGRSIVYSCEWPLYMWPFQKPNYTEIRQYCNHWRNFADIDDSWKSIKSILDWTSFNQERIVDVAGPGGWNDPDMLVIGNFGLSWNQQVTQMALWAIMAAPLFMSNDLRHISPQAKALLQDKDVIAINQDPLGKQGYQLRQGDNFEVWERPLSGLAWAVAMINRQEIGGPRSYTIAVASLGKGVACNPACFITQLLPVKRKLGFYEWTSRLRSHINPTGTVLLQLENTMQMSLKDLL
Assay: qHTS Assay for Inhibitors and Activators of Human alpha-Galactosidase From Spleen Homogenate;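 further: 0% = enzyme with vehicle and -100% = no enzyme basal signal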
Settings: 4MU-alpha-Gal fluorescence, 40 min; series mostly up to 80 µM
Source text: NIH Chemical Genomics Center [NCGC] NIH Molecular Libraries Probe Production Centers Network [MLPCN] MLPCN Grant: R03 MH084842-01 Assay Submitter (PI): Wei Zheng NCGC Assay Overview: Alpha-galactosidase is a homodimeric glycoprotein that hydrolyzes the terminal alpha-galactosyl moieties from glycolipids and glycoproteins. Deficiency of this enzyme results in Fabry Disease with progressive accumulation of globotriaosylceramide and other glycosphingolipids in vascular endothelial cells that causes renal failure, myocardial infarction and stroke, and premature death in patients. It has been reported that the improper folding and trafficking of alpha-galactosidase resulting from genetic mutations may account for a significant number of Fabry patients. […] We optimized this alpha-galactosidase assay in 1536-well plate format for identification of novel small molecule inhibitors or activators with structures other than the sugar analogs in order to develop new pharmacological chaperones. In particular, this assay is directed towards discovering compounds active in more natural setting, tissue homogenate, that may have been missed by screens of the purified enzyme under more stringent conditions.
NCGC Assay Protocol Summary: This is a fluorogenic enzyme assay with 4-methylumbelliferyl-alpha-D-galactopyranoside as the substrate and human spleen homogenate containing alpha-galactosidase as the enzyme preparation. Upon hydrolysis of this fluorogenic substrate, the resulting product, 4-methylumbelliferone (which excites at 365 nm and emits at 440 nm) can be detected by a fluorescence plate reader. Data were normalized to the controls for basal activity (without enzyme) and 100% activity (with enzyme). The AC50 values were determined from concentration-response data modeled with the standard Hill equation. Assay buffer: 50 mM citric acid (titrated with potassium phosphate to pH 5.0), 0.01% Tween-20 (pH 5.0 is an optimal condition for this enzyme assay) 1536-well assay protocol for the alpha-galactosidase from human spleen homogenate: (1) Add 2 ul/well spleen homogenate (1 ug) (2) Add 23 nL compounds in DMSO solution. The final titration was 0.5 nM to 58 uM. (3) Add 2 ul of substrate (1 mM final) (4) Incubate at 37C for 40 min (5) Add 2 ul stop solution (1M NaOH and 1M Glycine mixture, pH 10) (6) Detect the assay plate in a ViewLux plate reader (PerkinElmer) with Ex=365 nm and Em=440nm. Keywords: Alpha-galactosidase, Fabry Disease, pharmacological chaperone, chaperone therapy, high throughput screening, alpha- galactosidase inhibitor, MLSMR, MLSCN, NIH Roadmap, qHTS and NCGC

Activity change, negative = inhibition, inactive:
Cn1c(N)c(C(=O)COC(=O)/C=C/c2ccc(OC(F)F)cc2)c(=O)n(C)c1=O, COc1ccc(Br)cc1C1C2C=CCC(C)C2C(=O)N1Cc1ccccc1 (centres undefined), N#CC1=C(N)Oc2c(ccc3cccnc23)C1c1ccncc1 (centres undefined), COC(=O)C1(C(C)=O)CC2=CC[C@H]3C(=O)N(c4ccccc4)C(=O)[C@H]3[C@@H]2Cc2ccccc2[C@@H]1C[N+](=O)[O-] (some centres undefined), N#Cc1ccc(OCc2nnc(-c3ccc([N+](=O)[O-])cc3)o2)cc1, CCOCCOC(=O)C(C)Oc1ccc(Oc2ncc(C(F)(F)F)cc2Cl)cc1 (centres undefined), CSc1ccccc1N1CCN(CCCCCC(=O)NC2CCCc3ccccc32)CC1 (centres undefined), Cc1cc(N(C)C)nc(Cl)n1, Cc1cccc(NC(=S)NCCc2ccc(F)cc2)c1C, CCn1c(SCC(=O)N/N=C/c2ccncc2)nc2ccccc21, Cc1ccc(Br)cc1, COc1ccc(C(=O)C2CCCN(C(=O)c3cnsn3)C2)c(C)c1 (centres undefined), CC(C)(C)c1ccc(OC2=CS(=O)(=O)c3ccccc32)cc1, CCn1cc(C(=O)NCCCN2CCCCCC2)c(=O)c2cc(S(=O)(=O)N3CCc4ccccc4C3)ccc21, Cc1ccc(C)c(NS(=O)(=O)c2cc(Br)cnc2N)c1, CCN(CC)/[N+]([O-])=N/Oc1cc(O/[N+]([O-])=N/N2CCCC2CO)c([N+](=O)[O-])cc1[N+](=O)[O-] (centres undefined), CCn1c(NC(=O)c2nn(C)cc2Br)nc2ccccc21, O=C(/C=C/Sc1ncn[nH]1)c1ccc(Cl)cc1, Cc1cc(C)nc(SC(C)C(=O)N/N=C/c2cccs2)n1 (centres undefined), CCN(CC)CCN1C(=O)C(=O)/C(=C(/O)c2cnn(-c3ccccc3)c2C)C1c1cccs1 (centres undefined), Cc1cc(F)ccc1S(=O)(=O)N1CCCOC1CNC(=O)C(=O)NCCC1=CCCCC1 (centres undefined), CN(Cc1nc2ccc(F)cc2[nH]1)Cc1nc(CC2CC2)no1, COc1ccc(C(CCN2CCOCC2)c2c(OC)cc(OC)c3c2OC(=O)CC3c2ccc(OC)cc2)cc1 (centres undefined), O=C1C2C(c3ccccc3)CC=CC2C(c2ccoc2)N1Cc1ccccc1 (centres undefined), O=C1C[C@@H](c2ccc3ccccc3c2)N1S(=O)(=O)c1ccccc1[N+](=O)[O-], Cc1onc(-c2c(Cl)cccc2Cl)c1C(=O)NNC(=O)c1c(-c2c(Cl)cccc2Cl)noc1C, COc1ccc(C(=O)C[n+]2ccc(N)c(C)c2C)cc1, CCN(C(=O)COC(=O)c1cc(NS(=O)(=O)c2ccc(Cl)c([N+](=O)[O-])c2)ccc1O)C1CCCCC1, Cc1ccc(-c2nn(-c3ccccc3)cc2C(=O)Nc2cccc(S(=O)(=O)N3CCOCC3)c2)cc1, CCc1nc(C)cn1S(=O)(=O)c1cc([N+](=O)[O-])ccc1Cl, COc1ccc(CN2CCC(c3nc4ccc(Cl)cc4[nH]3)CC2)cc1, O=C(COc1ccc(NC(=O)c2ccccc2[N+](=O)[O-])cc1)c1ccc(F)cc1, C=C1CCN(C(CC(C)C)C(=O)N2CCOCC2)S(=O)(=O)c2ccccc21 (centres undefined), CC(C)C[C@@H](N)c1nnc(SCC(=O)c2ccc(Cl)cc2)o1, Fc1ccc(Cl)cc1-c1nc(Nc2ccncc2)c2nccnc2n1, Cc1scc(C(=O)NNC(=S)NCc2ccccc2)c1C, Cc1cccc(-[n+]2c(-c3cccc(Br)c3)[nH]c3nc4ccccc4nc32)c1, O=[N+]([O-])c1ccccc1S(=O)(=O)Nc1cccc2cccnc12, C=C1CCN(Cc2ccc(OC)cc2)S(=O)(=O)c2ccccc21, COc1cc(OC)c2c(c1C(CCN1CCCCC1)c1ccc(N(C)C)cc1)OC(=O)CC2c1ccc(N(C)C)cc1 (centres undefined), CCN(CC)S(=O)(=O)c1ccc(N(C)Cc2ccc(C(F)(F)F)cc2)nc1, CCOc1ccc(NC(=O)CN(C)CC(=O)Nc2cccc(Cl)c2C)cc1OCC, Cc1cccc(NC(=S)Nc2ccc3cn[nH]c3c2)c1, O=C(CCl)N(Cc1cccc([N+](=O)[O-])c1)c1cccc(Cl)c1, CCCCc1nn(-c2ccccc2C(F)(F)F)c(=O)n1Cc1ccc(-c2ccccc2S(=O)(=O)NC(=O)c2sccc2C)cc1, CCCCC/C=C/C=C/C=O, CC(Sc1nnc2c(n1)C1CCC2(C)C1(C)C)C(=O)Nc1ccccc1 (centres undefined), CO[C@@]12[C@@H](COC(N)=O)C3=C(C(=O)C(C)=C(N)C3=O)N1C[C@@H]1N[C@@H]12, O=C1CN(Cc2ccccc2)S(=O)(=O)c2ccccc21, CCOC(=O)Cn1c(=O)sc2cccc(Cl)c21, Cc1nc2c(C(=O)NCc3cccs3)cnn2c(C)c1Cc1ccc(F)cc1, Cc1ccc(OCC(=O)Nc2ccccc2Sc2ccc(Cl)cc2)c([N+](=O)[O-])n1, Cc1cc2oc(=O)cc(-c3ccccc3)c2c(C)c1-c1ccc(OC(F)(F)F)cc1, H-EHIPA-OH, O=C(NC1CCN(Cc2ccccc2)CC1)c1ccc(Oc2cc(Cl)cc(Cl)c2)o1, Cc1ccc(CNC(=O)C2(C(F)(F)F)C/C(=C\Cc3ccccc3)CCCO2)o1 (centres undefined), CCCC[C@@H]1C[C@H]1C(NC(=O)c1ccco1)c1ccc(C(=O)OC)cc1 (some centres undefined), CCCN1CCC(=O)N(C(CSc2ccc(OC)cc2)Cc2ccccc2)CC1 (centres undefined), COc1ccc(C2/C=C\CN(C(=O)c3ccc(C)cc3)C(Cc3ccccc3)C(=O)N2Cc2ccc(F)cc2)cc1 (centres undefined), c1ccc2c(Nc3ccncc3)nc(-c3ccc4c(c3)OCO4)nc2c1, COc1ccc(-c2ccc(OC)c(C3C4C=CCC(C)C4C(=O)N3Cc3ccccc3)c2)cc1C (centres undefined), S=C(NCCc1ccccc1)NCc1ccccc1Cl, C=CCN(C(=O)c1cc(C)cc(C)c1)C1(C(=O)Nc2ccccc2)CCN(C(C)C)CC1, CCCCCOc1ccc(/C=C/C(=O)NCCc2nc3ccccc3[nH]2)cc1OC, O=C(O)C1CC=CC2CCN(C3CCCCC3)C(=O)C21 (centres undefined), CCOc1cc(-c2conc2N)cc(OCC)c1OCC, CC1(OC(=O)c2ccc(Cl)nc2)C(=O)Cc2cc(-c3ccsc3)ncc2C1=O (centres undefined) 4.14% [at 17.5 µM], O=C(O)CCc1nc2cc(Cl)ccc2n(Cc2ccccc2)c1=O, Cc1ccc(S(=O)(=O)c2nc(NCCCn3ccnc3)sc2Cl)cc1, COc1cccc2sc(N(CCCN(C)C)C(=O)C(c3ccccc3)c3ccccc3)nc12, CC(=O)OCCC(C)C, CN(C)CCOCCOc1ccc(Cl)c2ccccc12, COC(=O)CCc1ccccc1S(=O)(=O)N(CCC(=O)OC)Cc1ccccc1, CC(C)C(NS(=O)(=O)c1ccc(-c2ccc(Br)cc2)cc1)C(=O)O (centres undefined), CCn1c2ccccc2c2cc(NC(=O)Nc3ccc([N+](=O)[O-])cc3C)ccc21, COc1ccc(NC(=O)CSc2nnc(-c3ccccc3F)n2C2CC2)cc1S(N)(=O)=O, Cc1cc(C(=O)COc2ccccc2[N+](=O)[O-])c(C)n1-c1cccc(S(=O)(=O)N2CCOCC2)c1, Oc1ccc(-c2c(-c3ccccc3)nn3c(C(F)(F)F)cc(C(F)(F)F)nc23)cc1, CCCn1c(C)nc2c(NCCCCN(CC)CC)nc(C)nc21, COc1ccc(C2=Nn3c(nnc3-c3ccccc3O)SC2)cc1, O=C(Cc1coc2ccc3ccccc3c12)NCc1cccs1, O=C(CSC(=S)N1CCCCC1)c1c(F)cccc1F, O=c1c([N+](=O)[O-])cccn1Cc1ccc(F)cc1Cl, CCc1nnc(NC(=O)C2CC(=O)N(c3ccc4c(c3)OCCO4)C2)s1 (centres undefined), CCOC(=O)N1CCN(C(=O)c2ccccc2N(Cc2ccccc2)S(=O)(=O)c2ccc(OC)cc2)CC1, O=S(O)S(=O)(=O)O, COc1c(O)c2c(=O)cc(OC)c3c4c(OC)cc(=O)c5c(O)c(OC)c6c(c(c1C[C@@](C)(O)[C@H]6C(C)=O)c23)c54, NC(=O)C1(C(N)=O)OC1c1ccc(Cl)cc1Cl (centres undefined), C/C(=N/N1CCN(Cc2cccc3ccccc23)CC1)c1cccnc1, COc1ccc(N(C(=O)c2ccc(C)cc2)S(=O)(=O)c2cccs2)cc1, C[C@H]1CC[C@H](C(=O)O)N[C@@H]1c1ccc(C#Cc2ccccc2)cc1 7.47% [at 17.5 µM], COc1ccc(-c2cn3ccc(C)cc3n2)cc1, CCN(CC)CCOCCOc1ccc(Cl)c2ccccc12, Cc1noc(C)c1-c1ccc2ncnc(NC(C)c3ccco3)c2c1 (centres undefined), Nc1ncnc2c1ncn2C1CC(O)C(CO)O1 (centres undefined), O=C(Nc1ccc2c(c1)OCO2)c1sc2cc(Cl)ccc2c1Cl, C/C(=N\NC(=O)c1ccc(C)cc1)C1C(=O)c2ccccc2C1=O, COc1ccccc1N1CCN(C(=O)c2ccc(Cl)c(S(=O)(=O)N3CCCC3)c2)CC1, CCOC(OCC)OCC, Cc1ccc(C)c2[nH]c(=O)c(CN(Cc3cccnc3)C(=S)NCc3ccco3)cc12, Cc1ccc(CNC(=O)C2(C(F)(F)F)C/C(=C\CCO)CCCO2)o1 (centres undefined), COc1cccc(NC(=O)CC2C(=O)NCCN2C(=S)Nc2ccc(F)cc2)c1 (centres undefined), Cc1ccc(SCC(CC(C)C)N2CCN(CCc3ccccc3)CCC2=O)cc1 (centres undefined), COC(=O)c1sc(=S)n(-c2ccc(Cl)cc2)c1C, COC(=O)c1ccc([C@@H](O)[C@H](C)C(=O)CC(=O)OC(C)(C)C)cc1, C[C@@H](O)[C@@H]1NC(=O)[C@H](CCCCN)NC(=O)[C@H](Cc2c[nH]c3ccccc23)NC(=O)[C@H](Cc2ccccc2)NC(=O)[C@H](Cc2ccccc2)NC(=O)[C@H](CC(N)=O)NC(=O)[C@H](CCCCN)NC(=O)[C@@H](NC(=O)[C@@H]2CCCN2)CSSC[C@@H](C(=O)N[C@@H](CCCCN)C(=O)O)NC(=O)[C@H](CO)NC(=O)[C@H](CO)NC(=O)[C@H](Cc2ccccc2)NC1=O (HELM PEPTIDE1{P.C.K.N.F.F.W.K.T.F.S.S.C.K}$PEPTIDE1,PEPTIDE1,2:R3-13:R3$$$V2.0), Cc1ccccc1N1CCN(Cc2nc(Cc3ccccc3F)no2)CC1, O=c1cc(-c2ccc(O)cc2)oc2c(-c3cc(-c4cc(=O)c5c(O)cc(O)cc5o4)ccc3O)c(O)ccc12, O=C(CSc1nc(O)c(Cc2ccccc2)c(=O)[nH]1)Nc1nc2c(s1)CCCC2, CCOC(=O)C1=C(CN2CCc3ccccc32)NC(=O)NC1c1ccc(Cl)cc1 (centres undefined), C=CCOC(=O)C(=C)C, COc1ccc(-c2ccc(C3C4C=CCCC4(C)C(=O)N3Cc3ccccc3)c(F)c2)cc1OC (centres undefined), Cc1cccc(CNc2ccnc(-c3cccnc3)n2)c1, OCCC(O)CO (centres undefined), C/C=C/c1ccc(OCC(O)CN2CCCCCCC2)c(OC)c1 (centres undefined), Cc1ccc(N(C(=O)c2ccc(S(=O)(=O)N(C)C)cc2)C2C=CS(=O)(=O)C2)cc1 (centres undefined), CC[C@H](C)[C@H](NC(=O)[C@H](CCCNC(=N)N)NC(=O)[C@H](CCCNC(=N)N)NC(=O)[C@H](CC(C)C)NC(=O)[C@H](Cc1ccccc1)NC(=O)CNC(=O)CNC(=O)[C@@H](N)Cc1ccc(O)cc1)C(=O)N[C@@H](CCCNC(=N)N)C(=O)N1CCC[C@H]1C(=O)N[C@@H](CCCCN)C(=O)N[C@@H](CC(C)C)C(=O)N[C@@H](CCCCN)C(=O)N[C@@H](Cc1c[nH]c2ccccc12)C(=O)N[C@@H](CC(=O)O)C(=O)N[C@@H](CC(N)=O)C(=O)N[C@@H](CCC(N)=O)C(=O)O, CC(C)=CCC[C@]1(C)[C@@H](CC=C(C)C)C[C@@]2(CC=C(C)C)C(=O)[C@]1(C(=O)C(C)C)C(=O)C(CC=C(C)C)=C2O, COC(=O)C(CC(C)C)NS(=O)(=O)c1cc(Br)ccc1Br (centres undefined)
